Results as given in PubChem BioAssay (NCATS).
Records with an inconclusive call do not appear. Active and inactive are the calls of the source. The call rests on the fitted dose curve; in most records, active means well fitted curve in the direction sought with a large enough effect; inconclusive means small, poorly fitted or top-dose-only effect, or another doubt; inactive means no such curve, though single readings can be large; an effect the other way counts as inactive or inconclusive.

Tests used:
[1] = qHTS assay for measurement of the activity of small molecule inhibitors on Zika virus induced Caspase-3 activity in human astrocytoma cells (AID 1224859)
Method in brief: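 A cell-based luminescent caspase-3/7 assay used SNB-19 cells infected with ZIKV (2 FFU/cell) for 6 h following 1 h compound pretreatment.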

[2] = qHTS assay to identify small molecule inhibitors of chordoma cells - UCH-1 (AID 1259355); further: nearly all actives have a fitted effect of over 55% in size
Method in brief: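 Screening used approved and investigational drugs in 15-point titration against 800 seeded cells per well. A fixed combination of auranofin with camptothecin, doxorubicin, rubitecan and topotecan followed compound addition, and growth was scored by CellTiter-Glo after 48hr.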

[3] = qHTS assay to identify small molecule inhibitors of chordoma cells - UCH-2 (AID 1259356); further: series mostly up to about 46 µM
[4] = NS1 protein of Zika virus - qHTS assay to identify small molecule inhibitors in human HEK 293 cells (AID 1347053); further: series mostly up to about 46 µM; nearly all actives have a fitted effect of over 55% in size
Method in brief: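 Read-out is a two-antibody TR-FRET for ZIKV NS1, normalized between uninfected cells and infected cells. Compound added 1 h before MR766 infection at MOI 0.5; human HEK 293 cells incubated 24 h, 37 C.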

[5] = qHTS of pediatric cancer cell lines to identify multiple opportunities for drug repurposing: Primary screen for DAOY cells (AID 1347090); further: series mostly up to about 46 µM; nearly all actives have a fitted effect of over 55% in size
Method in brief: (§1)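 Viability measured as metabolically active cells via CellTiter-Glo luminescence following 48 hours of compound exposure, 11-point dilutions in confirmatory testing. 500-1,000 cells/well plated 5 hours before dosing; controls were DMSO and 2.3 µM bortezomib.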

[6] = qHTS of pediatric cancer cell lines to identify multiple opportunities for drug repurposing: Primary screen for TC32 cells (AID 1347089); further: nearly all actives have a fitted effect of over 60% in size
Method in brief: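 Luminescent ATP read-out (CellTiter-Glo) of metabolically active TC32 cells after 48 h exposure. Concentration-response curves came from 11-point (MIPE, 0.78 nM–46 µM) or 8-point (NPC, 0.59 nM–46 µM) primary titrations; follow-up used 11 points.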

[7] = qHTS of pediatric cancer cell lines to identify multiple opportunities for drug repurposing: Primary screen for A673 cells (AID 1347092); further: nearly all actives have a fitted effect of over 45% in size
Method in brief: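 Cell viability of A673 measured by CellTiter-Glo ATP luminescence after 48 hours compound exposure. Dilution series spanned 0.78 nM to 46 µM (MIPE, 11-point) or 0.59 nM to 46 µM (NPC, 8-point); bortezomib 2.3 uM positive control.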

[8] = qHTS of pediatric cancer cell lines to identify multiple opportunities for drug repurposing: Primary screen for BT-37 cells (AID 1347094); further: series mostly up to about 57 µM
Method in brief: (§2)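 Following a 5-hour attachment period, cells at 500-1,000/well received compounds and were cultured for 48 hours. CellTiter-Glo was added and luminescence read to estimate viable, metabolically active cells.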

[9] = qHTS of pediatric cancer cell lines to identify multiple opportunities for drug repurposing: Primary screen for NB-EBc1 cells (AID 1347095)
Method in brief: as §2

[10] = qHTS of pediatric cancer cell lines to identify multiple opportunities for drug repurposing: Primary screen for SK-N-MC cells (AID 1347093); further: series mostly up to about 46 µM
Method in brief: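 Metabolically active cells were quantified by ATP-dependent luminescence (CellTiter-Glo, 15 min at room temperature) following 48 h treatment. Cells had been plated at 500-1,000 per well and settled for 5 h beforehand.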

[11] = P-glycoprotein substrates identified in KB-8-5-11 adenocarcinoma cell line, qHTS therapeutic library screen (AID 1346987); further: series mostly up to about 44 µM; nearly all actives have a fitted effect of over 65% in size
Method in brief: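 Human cervical adenocarcinoma KB-8-5-11 cells, selected in colchicine to over-express P-gp and assayed without it, were exposed for 72 h to titrated compounds. An ATP-based luminescent viability signal gave AC50.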

[12] = qHTS of pediatric cancer cell lines to identify multiple opportunities for drug repurposing: Primary screen for SJ-GBM2 cells (AID 1347091)
Method in brief: as §1

Measured: Potency

CCN(CC)CCOc1ccc2c(c1)C(=O)c1cc(OCCN(CC)CC)ccc1-2
inactive: [1] | [2] | [3] | [4] | [5]

CN(CCCN1c2ccccc2CCc2ccccc21)CC(=O)c1ccc(Cl)cc1
not listed: [5] | [10] | [11] | [12]
inactive: all other assays above

O=C(Nc1ccccc1)OCC(CN1CCCCC1)OC(=O)Nc1ccccc1 (stereo not drawn)
not listed: [7] | [8] | [11] | [12]
inactive: all other assays above

CCO[C@@H]1O[C@H](C(COCc2ccccc2)OCc2ccccc2)[C@H](OCc2ccccc2)[C@H]1O (stereo partly drawn)
inactive: [1] | [2] | [3] | [4] | [6] | [9]

CO[C@]12C[C@@H](COC(=O)c3cncc(Br)c3)CN(C)[C@@H]1Cc1cn(C)c3cccc2c13
not listed: [10] | [11] | [12]
inactive: all other assays above

Cc1cc(-c2ccccc2)nnc1NCCN1CCOCC1
not listed: [3] | [9]
inactive: all other assays above

CN(C)CCOC(c1ccc(Cl)cc1)c1ccccn1 (stereo not drawn)
not listed: [3] | [11]
inactive: all other assays above

O=C1OC2(c3ccccc31)c1cc(Br)c(O)c(Br)c1Oc1c2cc(Br)c(O)c1Br
not listed: [3] | [10]
inactive: all other assays above

CC(=O)O[C@]1(C(C)=O)CC[C@H]2[C@@H]3C=C(C)C4=CC(=O)CC[C@]4(C)[C@H]3CC[C@@]21C
not listed: [3] | [5] | [11]
inactive: all other assays above

COc1cc(C(=O)N2CCCCCCC2)cc(OC)c1OC
not listed: [3] | [12]
inactive: all other assays above

O=C(O)CCc1nc2ccccc2[nH]1
not listed: [3] | [5] | [12]
inactive: all other assays above

CN1CCc2cccc3c2[C@H]1Cc1ccc(O)c(O)c1-3
inactive: [1] | [2] | [4]

O=C1C(CCS(=O)c2ccccc2)C(=O)N(c2ccccc2)N1c1ccccc1 (stereo not drawn)
not listed: [3]
inactive: all other assays above

CCCCCCCCCCC[C@@H](C[C@@H]1OC(=O)[C@H]1CCCCCC)OC(=O)[C@H](CC(C)C)NC=O
inactive: [1] | [2] | [11] | [4] | [6] | [5] | [8]

Cl/C(=C\n1cncn1)c1ccc(Cl)cc1Cl
not listed: [3] | [5] | [11]
inactive: all other assays above

CCCCC(CC)COC(=O)c1ccc(N(C)C)cc1 (stereo not drawn)
not listed: [3] | [5] | [9]
inactive: all other assays above
